Source: PubChem (The Scripps Research Institute Molecular Screening Center)
Only some compounds are listed: those with a hit (about 3.4% of all), similar ones and a draw of the others.
PLC-gamma1 inh – inhibitors of human phospholipase C gamma1. P19174. purified PLC-gamma1, fluorogenic substrate, fluorescence. inhibition, % at 12.2 µM. 370,000 compounds, 0.84% hits. AID 720700; in the data active means inhibition above about 9.5%
proKLK7 act – proKLK7 (human) activation, primary screen. P49862. activation, % at 7 µM. AID 652039. 370,000 compounds, 0.9% hits. purified proKLK7, EDANS-DABCYL substrate fluorescence; 100% is mature enzyme control, 0% vehicle;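 active means activation above the mean of all tested compounds plus 3 SD, computed per campaign excluding outliers beyond control limits, cut at about 13% in these data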
ADAM10 inh – inhibitors of human ADAM10; O14672; recombinant ADAM10, EDANS/DABCYL FRET peptide cleavage, 3 h; inhibition, % at 7 µM; 370,000 compounds, 0.62% hits; AID 720582;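 active means inhibition above a per-campaign cutoff equal to the mean of compounds falling between control-based bounds plus 3 SD, cut at about 20% in these data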
PLCb3 inh – inhibitors of human phospholipase C beta3. Q01970. Purified PLC-beta3, fluorogenic substrate, fluorescence. inhibition, % at 12.2 µM. 370,000 compounds, 0.18% hits. AID 720704; in the data active means inhibition above about 11%
Target sequence (Q01970 whole entry, looked up): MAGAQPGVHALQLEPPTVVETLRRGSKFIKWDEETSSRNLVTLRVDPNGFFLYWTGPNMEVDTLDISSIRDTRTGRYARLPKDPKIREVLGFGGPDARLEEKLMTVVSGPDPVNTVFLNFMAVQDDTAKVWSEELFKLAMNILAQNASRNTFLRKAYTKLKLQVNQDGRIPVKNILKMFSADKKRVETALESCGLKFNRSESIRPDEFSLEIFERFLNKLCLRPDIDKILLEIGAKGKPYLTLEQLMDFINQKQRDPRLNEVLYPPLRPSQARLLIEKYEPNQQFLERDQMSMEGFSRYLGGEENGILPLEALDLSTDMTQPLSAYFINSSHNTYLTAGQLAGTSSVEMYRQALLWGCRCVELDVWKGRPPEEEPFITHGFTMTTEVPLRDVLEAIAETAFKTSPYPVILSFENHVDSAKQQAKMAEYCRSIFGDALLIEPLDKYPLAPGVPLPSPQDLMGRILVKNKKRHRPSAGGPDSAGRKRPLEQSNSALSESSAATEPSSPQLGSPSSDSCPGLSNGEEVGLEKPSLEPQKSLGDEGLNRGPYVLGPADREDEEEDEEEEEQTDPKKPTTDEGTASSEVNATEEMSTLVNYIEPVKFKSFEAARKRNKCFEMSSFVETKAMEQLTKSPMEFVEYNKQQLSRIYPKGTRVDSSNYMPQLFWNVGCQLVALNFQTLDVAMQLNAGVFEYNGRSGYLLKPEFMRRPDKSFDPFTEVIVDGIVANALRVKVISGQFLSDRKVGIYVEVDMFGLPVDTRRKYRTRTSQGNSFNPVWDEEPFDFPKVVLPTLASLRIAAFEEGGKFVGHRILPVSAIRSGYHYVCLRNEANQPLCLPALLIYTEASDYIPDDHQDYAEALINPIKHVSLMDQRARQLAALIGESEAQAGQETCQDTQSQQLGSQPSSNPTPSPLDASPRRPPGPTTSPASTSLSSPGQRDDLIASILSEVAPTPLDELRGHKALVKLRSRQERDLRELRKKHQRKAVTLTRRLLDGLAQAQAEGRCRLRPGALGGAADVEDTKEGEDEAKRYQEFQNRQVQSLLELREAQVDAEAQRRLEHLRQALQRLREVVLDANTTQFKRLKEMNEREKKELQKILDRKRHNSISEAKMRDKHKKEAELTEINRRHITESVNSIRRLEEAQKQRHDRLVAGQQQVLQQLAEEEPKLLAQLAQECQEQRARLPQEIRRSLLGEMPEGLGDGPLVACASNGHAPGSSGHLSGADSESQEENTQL
ADAM17 inh – inhibits human ADAM17; P78536; recombinant ADAM17, EDANS/DABCYL FRET peptide cleavage; inhibition, % at 6.95 µM; 370,000 compounds, 0.83% hits;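 active means inhibition above the mean of compounds lying between control limits plus 3 SD, set per campaign, cut at about 8.5% in these data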
HGIII-sPLA2 inh – Inhibits HGIII-sPLA2 liposome hydrolysis, primary screen. Q9NZ20. QFRET BODIPY PC-A2 liposome hydrolysis, fluorescence. inhibition, % at 12.2 µM. 370,000 compounds, 0.56% hits. AID 743126;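 active means inhibition above mean plus 3 SD of compounds lying within the high and low control bounds, cut at about 19% in these data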
sPLA2 confirm – human GIII-sPLA2 inhibition, confirmation | inhibition, % at 12.2 µM | AID 743280 | shares compounds with HGIII-sPLA2 inh | recombinant hGIII-sPLA2, BODIPY PC-A2 QFRET fluorescence | 2,000 compounds, 34% hits;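 active means mean inhibition across triplicates above the hit cutoff set in the earlier primary screen, cut at about 19% in these data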
BODIPY interf – counter-screen for HGIII-sPLA2 inhibitors: 535nm fluorescence interference; inhibition, % at 12.2 µM; BODIPY FL product fluorescence interference, QFRET; shares compounds with HGIII-sPLA2 inh; AID 743282; 2,000 compounds, 8.5% hits;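 active means average inhibition above the solvent-only control mean plus 3 SD, cut at about 6% in these data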
BODIPY interf DR – counter-screen for HGIII-sPLA2 inhibitors: 535nm fluorescence interference, dose response | BODIPY FL product fluorescence interference, cell-free | AID 743455 | IC50, µM | shares compounds with HGIII-sPLA2 inh | 240 tested, under 10 active;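 active means IC50 at or below 10 µM; inactive means IC50 above 10 µM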
Each line names hits and unclear results; the compound was inactive in the other large screens (follow-up assays come after a bar, where shown).

COC(=O)[C@]12C[C@H](CC(=O)NCC34CC5CC(CC(C5)C3)C4)C(=O)N(CCc3ccc(OC)c(OC)c3)C1=C[C@H](C(C)C)O[C@@H]2C1CC1	none
Nc1[nH]nc2nnc(-c3c(-c4ccccc4)nn4ccccc34)cc12	HGIII-sPLA2 inh 21.6 (no result: proKLK7 act) | sPLA2 confirm inactive | BODIPY interf inactive
C=CCn1c(=S)[nH]c2ccc(Br)cc2c1=O	HGIII-sPLA2 inh 20.1 | sPLA2 confirm 21.1 | BODIPY interf inactive
CN(C)c1ccc(/C=N\Nc2nc(-c3ccccc3)cc(=O)[nH]2)cc1	HGIII-sPLA2 inh 20.0 | sPLA2 confirm inactive | BODIPY interf inactive
Cc1ccc(O)c(NC(=S)NC(=O)C(C)C)c1	HGIII-sPLA2 inh 20.6 | sPLA2 confirm inactive | BODIPY interf inactive
CC(N)c1csc(Nc2nncc3ccccc23)n1 (centres undefined)	HGIII-sPLA2 inh 23.5 | sPLA2 confirm inactive | BODIPY interf inactive
COc1ccc(NC(=S)NC(NC(=O)c2cccc(Cl)c2)C(Cl)(Cl)Cl)c([N+](=O)[O-])c1 (centres undefined)	HGIII-sPLA2 inh 28.9 | sPLA2 confirm 52.1 | BODIPY interf 11.8
COc1ccc(NC(=S)NCCCN2CCOCC2)cc1	HGIII-sPLA2 inh 22.5 | sPLA2 confirm inactive | BODIPY interf inactive
COc1cc(C(=O)NNC(=S)NC(=O)c2ccc(Cl)cc2)cc(OC)c1OC	HGIII-sPLA2 inh 26 | sPLA2 confirm 30 | BODIPY interf inactive | BODIPY interf DR inactive
Cc1cc(C(F)F)n2nc(C(=O)Nc3cccc(S(=O)(=O)N4CCOCC4)c3)nc2n1	none
Cc1ccc(C)c(S(=O)(=O)c2c(C)cc(C)nc2Cl)c1	none
COC(=O)C1=CN(Cc2ccc(OC)c(OC)c2)C=C(C(=O)OC)C1c1ccccc1F	none
CC1CCCN(CCCNC(=O)C2CC(=O)N(CCc3ccccc3)C2)C1 (centres undefined)	none
COc1cc([N+](=O)[O-])ccc1N	HGIII-sPLA2 inh 28.4 | sPLA2 confirm inactive | BODIPY interf inactive
COc1ccc(-c2c(C(=O)c3ccccc3)[nH]c(N)c2C(=O)c2ccc(Br)cc2)cc1OC	HGIII-sPLA2 inh 25.7 | sPLA2 confirm 19.9 | BODIPY interf inactive
COc1ccc(-c2c(C(=O)c3ccccc3)[nH]c(N)c2C(=O)c2ccccc2)cc1OC	HGIII-sPLA2 inh 20.5 | sPLA2 confirm inactive | BODIPY interf inactive
COc1ccccc1NC(=O)N1CCC(c2nc3cc(C)c(C)cc3[nH]2)CC1	none
CCOC(=O)CNC(=O)COc1coc(CN2CCN(c3ccccc3F)CC2)cc1=O	none
NC(=O)COC(=O)c1cc(Cl)cc(Cl)c1N	none
CC1CC(O)(CC(O)(c2ccccc2)c2ccccc2)C(C)CN1C (centres undefined)	HGIII-sPLA2 inh 19.3 | sPLA2 confirm inactive | BODIPY interf inactive
Cc1nn(C2CCS(=O)(=O)C2)c(C)c1CN(C)C(=O)c1ccc(F)cc1 (centres undefined)	none
CCC(=O)NC(c1ccc(C)cc1)c1ccc2cccnc2c1O (centres undefined)	HGIII-sPLA2 inh 21.0 | sPLA2 confirm inactive | BODIPY interf inactive
CC1(C)CC(CCN)(Cc2ccccc2Cl)CCO1 (centres undefined)	HGIII-sPLA2 inh 19.7 | sPLA2 confirm inactive | BODIPY interf inactive
O=C(c1cnn2c(C(F)(F)F)cc(-c3cccs3)nc12)N1CCN(Cc2ccccc2)CC1	none
CC1CCCC(C)N1NC(=S)Nc1ccc(OC(F)F)cc1 (centres undefined)	HGIII-sPLA2 inh 19.4 | sPLA2 confirm 20.0 | BODIPY interf inactive
Cc1ccc(-n2c(SCC(=O)Nc3ccc4c(c3)OCCO4)nnc2-c2cccnc2)cc1	none
C[N+]1(CC2COC3(CCCCC3)O2)CCCC1 (centres undefined)	HGIII-sPLA2 inh 24.2 | sPLA2 confirm inactive | BODIPY interf inactive
NC(=S)Nn1c(-c2ccccc2)nc2ccccc2c1=O	HGIII-sPLA2 inh 19.4 | sPLA2 confirm inactive | BODIPY interf inactive
Cc1ccc(S(=O)(=O)NC2CCSC2=O)cc1C (centres undefined)	none
O=S(=O)(c1cc(Cl)cc(Cl)c1)N1CCN(c2nc(-c3cccs3)nc3ccccc23)CC1	none (no result: proKLK7 act)
O=C(NNC(=S)Nc1ccc(F)cc1)C1[C@H]2CCCC[C@@H]12 (some centres undefined)	HGIII-sPLA2 inh 24.6 | sPLA2 confirm 22.3 | BODIPY interf inactive
O=C(CN1CCCCC1)Nc1ccccc1Oc1ccccc1	none
Oc1ccc(/C=N/Nc2cc(N3CCCC3)nc(N3CCCC3)n2)cc1	none
CCN(CC)S(=O)(=O)c1ccc(C(=O)Oc2coc(CSc3nc(C)cc(C)n3)cc2=O)cc1	HGIII-sPLA2 inh 20.6 | sPLA2 confirm inactive | BODIPY interf inactive
Cc1cc(C)cc(-c2c(C(=O)c3ccccc3)[nH]c(N)c2C(=O)NCCc2c[nH]c3ccccc23)c1	none (no result: proKLK7 act)
Cc1ccc(NC(=S)NNC(=O)CSc2nc3ccccc3c(=O)n2-c2ccc(Cl)cc2)cc1	HGIII-sPLA2 inh 29.1 | sPLA2 confirm 24.4 | BODIPY interf inactive
CC(C)OC(=O)c1c(N)sc2c1CCCC2	HGIII-sPLA2 inh 19.9 | sPLA2 confirm inactive | BODIPY interf inactive
O=C1c2cccnc2C(=O)N1CO	none
CCCOc1cccc(OCC(=O)Nc2nc3ccccc3[nH]2)c1	HGIII-sPLA2 inh 25 | sPLA2 confirm inactive | BODIPY interf inactive
CN(Cc1ccccc1)C(=O)c1csc([C@@H]2O[C@H](CO)[C@@H](O)[C@H]2O)n1	HGIII-sPLA2 inh 19.6 | sPLA2 confirm inactive | BODIPY interf inactive
CC(C)(C)C(=O)NC(=S)Nc1ccc(Cl)c(C(=O)O)c1	none
COc1ccccc1OCCn1cc(/C=N/NC(N)=S)c2ccccc21	none
O=C(c1ccc(Cl)cc1Cl)c1ncc(C(F)(F)F)cc1Cl	none
c1ccc(-c2ccc(CNc3nc(-c4ccccn4)nnc3-c3ccccc3)cc2)cc1	HGIII-sPLA2 inh 27 (no result: proKLK7 act) | sPLA2 confirm inactive | BODIPY interf inactive
Cc1ccc(CNC(=O)O[C@H]2CC[C@@]34CCCN3C(=O)CCC[C@H]4[C@H]2C)o1	none (no result: proKLK7 act)
